Pol eta inh – qHTS for Inhibitors of Polymerase Eta; 390,000 compounds, 1.2% hits; recombinant Pol eta, fluorescent DNA replication assay; DNA polymerase eta (Homo sapiens), Q9Y253; Potency, µM (series often up to 114 µM), for inactives: at the top dose activity change, negative = inhibition, actives largely listed as inhibitors; note: % is set by controls: 0 for no effect and ±100 for the full control effect
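Fluorescent replication assay: 50 nM final substrate added after a 15 min room-temperature compound preincubation with 10 nM enzyme. Signal taken at 0 min and again at 10 min.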
POLK inh – qHTS for Inhibitors of Polymerase Kappa; AID 588579, 2011; purified Pol kappa, fluorescent DNA synthesis assay, 10 min; 400,000 compounds, 0.53% hits; Potency, µM (doses to about 107 µM), inactives show at the top dose activity, negative = inhibition, most hits filed as inhibitors; note: % is set by controls: 0 for no effect and ±100 for the full control effect
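Kinetic fluorescence screen: compound preincubated 15 min RT with 10 nM enzyme; 50 nM substrate (final) initiates; reads at 0/10 min.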
WRN helicase inh – qHTS for Inhibitors of WRN Helicase | Bifunctional 3'-5' exonuclease/ATP-dependent helicase WRN (Homo sapiens), Q14191 | WRN helicase unwinding, fluorescent forked duplex, kinetic | Potency, µM (doses to about 114 µM), for the others: top-dose activity change, negative = inhibition, most hits filed as inhibitors | 360,000 compounds, 0.46% hits | AID 651768, 2012; note: % is set by controls: 0 for no effect and ±100 for the full control effect; nearly all actives have a fitted effect of over 55% in size
Target sequence (Q14191 whole entry, looked up): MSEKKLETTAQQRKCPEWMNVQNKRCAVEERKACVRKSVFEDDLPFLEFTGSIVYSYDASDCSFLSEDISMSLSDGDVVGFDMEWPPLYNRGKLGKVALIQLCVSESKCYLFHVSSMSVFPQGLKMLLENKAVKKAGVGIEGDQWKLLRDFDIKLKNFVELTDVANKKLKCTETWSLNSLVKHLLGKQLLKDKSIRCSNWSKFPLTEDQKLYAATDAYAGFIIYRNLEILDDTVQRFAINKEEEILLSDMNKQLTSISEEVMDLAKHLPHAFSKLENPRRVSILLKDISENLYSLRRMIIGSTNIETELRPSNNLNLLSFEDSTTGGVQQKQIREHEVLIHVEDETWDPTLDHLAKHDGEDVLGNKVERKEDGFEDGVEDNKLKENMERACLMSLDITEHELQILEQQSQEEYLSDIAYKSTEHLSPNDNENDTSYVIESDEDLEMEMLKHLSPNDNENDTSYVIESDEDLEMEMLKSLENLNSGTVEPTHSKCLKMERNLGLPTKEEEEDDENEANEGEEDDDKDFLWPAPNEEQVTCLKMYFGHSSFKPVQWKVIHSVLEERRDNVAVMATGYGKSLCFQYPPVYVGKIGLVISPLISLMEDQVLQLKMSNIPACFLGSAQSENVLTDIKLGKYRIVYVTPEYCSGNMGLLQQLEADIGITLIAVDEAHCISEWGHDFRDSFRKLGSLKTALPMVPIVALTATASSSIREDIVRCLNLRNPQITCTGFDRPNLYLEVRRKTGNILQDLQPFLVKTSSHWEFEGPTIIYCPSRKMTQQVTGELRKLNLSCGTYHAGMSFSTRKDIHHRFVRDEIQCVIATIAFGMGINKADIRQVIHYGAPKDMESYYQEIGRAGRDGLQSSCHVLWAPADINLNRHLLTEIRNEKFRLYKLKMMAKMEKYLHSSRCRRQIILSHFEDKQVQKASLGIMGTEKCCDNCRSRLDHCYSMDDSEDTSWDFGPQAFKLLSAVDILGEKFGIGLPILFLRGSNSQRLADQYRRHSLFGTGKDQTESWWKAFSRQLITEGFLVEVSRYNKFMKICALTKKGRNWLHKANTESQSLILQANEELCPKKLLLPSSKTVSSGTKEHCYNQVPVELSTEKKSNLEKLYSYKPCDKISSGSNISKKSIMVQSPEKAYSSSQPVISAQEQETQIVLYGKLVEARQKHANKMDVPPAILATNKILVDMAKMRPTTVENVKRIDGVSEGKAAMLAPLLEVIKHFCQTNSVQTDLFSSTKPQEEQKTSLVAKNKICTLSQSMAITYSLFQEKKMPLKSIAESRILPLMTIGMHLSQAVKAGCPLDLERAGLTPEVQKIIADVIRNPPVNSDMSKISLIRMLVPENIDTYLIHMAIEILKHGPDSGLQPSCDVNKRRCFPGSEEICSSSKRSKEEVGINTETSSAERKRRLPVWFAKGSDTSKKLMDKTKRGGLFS
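Kinetic fluorescence helicase assay: unwinding of a quenched forked DNA duplex (100 nM final) with 2 mM ATP final raises red fluorescence (525/598 nm). Compounds sat 15 min at room temperature with 20 nM WRN beforehand.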
FEN1 inh – qHTS Assay for the Inhibitors of Human Flap endonuclease 1 (FEN1); P39748; Recombinant FEN1 flap cleavage, fluorescence, 15 min; Potency, µM (top dose mostly 114 µM), without a hit: at the highest dose activity change, negative = inhibition, actives largely listed as inhibitors; 390,000 compounds, 0.35% hits; AID 588795, 2011; note: % is set by controls: 0 for no effect and ±100 for the full control effect; nearly all actives have a fitted effect of over 65% in size
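Reaction started by adding substrate (50 nM final) to 10 nM enzyme after 15 min room-temperature compound preincubation. Reads at 0 and 15 min, with data normalized and fitted to a four-parameter Hill equation.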
POLI inh – qHTS for Inhibitors of Polymerase Iota | DNA polymerase iota (Homo sapiens), Q9UNA4 | Pol iota fluorescent replication assay, 10 min | Potency, µM (series often up to 115 µM), for the others: top-dose activity, negative = inhibition, most hits filed as inhibitors | 390,000 compounds, 1% hits
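Fluorescent replication assay read twice, at 0 min and 10 min after adding 50 nM (final) substrate. Enzyme (10 nM) and compounds were first incubated 15 min at room temperature; enzyme-free buffer wells were negative controls.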
POLB inh – qHTS Assay for Inhibitors of DNA Polymerase Beta | P06746 | Pol beta primer extension/strand displacement, fluorescence kinetic | Potency, µM (top dose mostly 114 µM), without a hit: at the top dose activity change, negative = inhibition, most hits filed as inhibitors | 340,000 compounds, 1.3% hits | AID 485314, 2010; note: % is set by controls: 0 for no effect and ±100 for the full control effect
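Homogeneous kinetic assay of primer extension and strand displacement by 10 nM Pol beta, preincubated 15 min at room temperature with compound before 50 nM substrate (final) was added. Read at 0 and 10 min; four-parameter Hill fit.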
An asterisk follows results filed as active; ? = inconclusive; nt = no result given; ! = not confirmed by another sample; [ ] = another dose, or the depositor's remark. A selection: hits, their analogues and other compounds. The true share with any hit is near 2.4%. Calls come from the whole dose curve; as a rule, active = well fitted curve in the direction sought with a large enough effect; inconclusive = small, poorly fitted or top-dose-only effect, or another doubt; inactive = no such curve, though single readings can be large; an effect the other way counts as inactive or inconclusive. Potency is the fitted concentration of half-maximal effect.

SMILES	Pol eta inh	POLK inh	WRN helicase inh	FEN1 inh	POLI inh	POLB inh
CCCCn1cnc2c(=O)[nH]c(N)nc21	nt	-12%	nt	-1%	-2%	nt
O=C(NCc1ccco1)c1cc2ccccc2c(=O)o1	?	?	-18%	3%	?	45µM*
C[n+]1ccc(/C=C/c2ccc(Br)cc2)cc1	-25%	89µM*	-16%	-11%	?	-31%
COc1ccccc1/C=c1/[nH]c(=O)/c(=C\c2ccccc2OC)[nH]c1=O	nt	7%	nt	5%	12%	nt
O=C(CSc1nc2cc([N+](=O)[O-])ccc2n1-c1ccccc1)NCc1ccc2c(c1)OCO2	-14%	-18%	-6%	3%	?	10µM*
CCn1c(SCC(=O)Nc2nccc(C)n2)nc2ccccc21	-21%	-5%	-19%	2%	?	79µM*
COCCN(C(=O)CSc1n[nH]c(-c2ccc(OC)cc2)n1)c1c(N)n(Cc2ccccc2)c(=O)[nH]c1=O	-1%	-13%	-13%	-7%	17%	nt
C=CCn1c(SCC(=O)NC2CCCC2)nc2scc(-c3ccco3)c2c1=O	16µM*	?	?	-2%	?	25µM*
CCc1ccc(NC(=O)CSc2nc(-c3ccc(C)cc3)nc3c2Cc2c(CO)cnc(C)c2O3)cc1	?	-5%	nt	-4%	?	50µM*
CO/S(=N\S(=O)(=O)c1ccc(Cl)cc1)c1ccc([N+](=O)[O-])cc1 (stereo unspecified)	nt	-5%[60.1 µM]	nt	nt	nt	nt
COC(=O)Nc1ccc(Cl)c(Cl)c1	nt	14%[60.1 µM]	nt	nt	nt	nt
O=C(Nc1ccc(F)cc1F)c1ccc(-n2cnc3cccnc32)cc1	3%	-2%	nt	-5%	-15%	4%
O=C(NCCN1CCOCC1)/C(=C/c1ccc(Cl)cc1)NC(=O)c1ccccc1	-9%	-7%	-3%	13%	48%	33%
O=C(/C=C/c1ccco1)NC(=S)Nc1cccc([N+](=O)[O-])c1	50µM*	?	?	-23%	?	40µM*
O=C(O)c1ccc2c(c1)ncn2-c1ccc(F)c(F)c1	2%	-11%	nt	14%	6%	10%
N#Cc1nc(-c2ccc(OCc3ccc(Cl)cc3)cc2)oc1N1CCCCCC1	nt	14%	nt	7%	31%	nt
CC(NC(=O)c1cccc(S(=O)(=O)N(C)C)c1)C1CC2CCC1C2 (stereo unspecified)	8%	2%	12%	2%	19%	2%
CC(C)(C)c1cc(=O)n(-c2ccccc2)[nH]1	?	-13%	-19%	4%	7.1µM*	?
Cc1ccc(C(=O)N2CCCCC2)cc1NC(=O)c1nsc2ccccc12	-14%	-9%[60.1 µM]	nt	-15%	-9%	?
N=c1nc(-c2ccccc2)n(-c2ccccc2)s1	nt	-7%	nt	89µM*	-5%	nt
Nc1[nH]c(=O)nc2nnsc12	nt	-5%	nt	5%	0%	nt
Cc1ccc(C(=O)N/N=C\c2ccc(-c3ccc(Cl)cc3)o2)cn1	-14%	-8%	-12%	-10%	16%	2%
Cc1cc(=O)[nH]c2c(N=Nc3ccc(O)cc3)c(N)nn12	-18%	89µM*	?	-32%	?	2%
CCCCCCCC/C=C/CCCCCCCC(=O)NCCOP(=O)(O)O	nt	-2%[60.1 µM]	nt	nt	nt	nt
COc1ccc(-c2cc3ccc(O)c(CN4CCCC4)c3oc2=O)cc1OC	-29%	-10%[60.1 µM]	nt	5%	0%	-8%
SMILES	Pol eta inh	POLK inh	WRN helicase inh	FEN1 inh	POLI inh	POLB inh
O=C(Nc1ccc(C2=NCCN2)cc1)c1ccc(Cl)c(C(=O)Nc2ccc(C3=NCCN3)cc2)c1	nt	nt	nt	nt	nt	50µM*
Cc1ccc(C(=O)Nc2nc(C)c(C(=O)N(C)C)s2)o1	-2%	-12%	0%	-7%	-2%	11%
CC(=O)Nc1cc(N=Cc2ccc(O)cc2O)c(Cl)cc1Cl	45µM*	-16%	4%	0%	?	5%
Cc1ccccc1NCC(=O)N=Nc1c(O)[nH]c2ccc([N+](=O)[O-])cc12	-9%	-29%	-7%	-3%	44%	9%
Cc1noc(-c2ccc(N3CCCCC3C)c([N+](=O)[O-])c2)n1 (stereo unspecified)	-18%	-12%	nt	5%	-12%	40µM*
O=C(CCC(=O)Nc1ccccc1)N/N=C/c1ccncc1	7%	9%	8%	0%	9%	20µM*
COc1cccc(-n2c(SCC(=O)N3CCc4ccccc43)nnc2-c2c[nH]c3ccccc23)c1	-4%	-3%	4%	-13%	-1%	0%
CC(C)CC(=O)Nc1ccc(-c2nnn(CC(=O)NCc3ccco3)n2)cc1	16%	-25%	-2%[11.6 µM]	1%	79µM*	?
Cc1ccnc(NS(=O)(=O)c2ccc(NC(=O)c3cc(-c4ccccc4)nc4ccccc34)cc2)n1	12%	-9%	?	-5%	-3%	28%
CSCCC(NS(=O)(=O)c1ccc(C)c(C(=O)O)c1)C(=O)O (stereo unspecified)	?	-15%	1%[11.6 µM]	2%	-22%	25µM*
CC1(C)OC(=O)C2(Cc3cc([N+](=O)[O-])ccc3N3CCCCCC32)C(=O)O1 (stereo unspecified)	nt	-17%	nt	-14%	23%	nt
COc1ccc(OCC(=O)NCC(c2ccc(OC)cc2)N2CCCCC2)cc1 (stereo unspecified)	-3%	-2%	-1%	-2%	17%	89µM*!
CC(C)[C@H](NC(=O)[C@@H](Cc1c[nH]c2ccccc12)NC(=O)[C@H](Cc1ccc(O)cc1)NC(=O)[C@@H](N)CC(=O)O)C(=O)N[C@H](Cc1c[nH]c2ccccc12)C(=O)N[C@H](Cc1c[nH]c2ccccc12)C(=O)N[C@@H](CCCCN)C(N)=O	nt	-10%[12 µM]	nt	nt	nt	nt
Cc1ccc(-n2nc3ccc(NC(=O)c4ccco4)cc3n2)cc1	?	-41%	-19%[57.1 µM]	3%	?	25µM*
COc1ccc(/C=C2/C(=O)N(c3cccc(F)c3)N=C2C)c(OC)c1	11%	-9%	1%	-4%	1.1µM*	28%
